The list is not random: actives were taken first. Their share in the collection is about 1.5%.
PP5 primary: blocks human protein phosphatase 5 activity; purified PP5c, OMFP substrate fluorescence; inhibition, % at 6.7 µM; hit rate 0.18% among 320,000; AID 1987;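 active = inhibition above the campaign's mean inhibition across all tested compounds plus 3 SD, cut at about 9.5% in these data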;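 also: 0% = DMSO only and 100% = 100 µM cantharidin control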
Target sequence (P53041 whole entry, looked up): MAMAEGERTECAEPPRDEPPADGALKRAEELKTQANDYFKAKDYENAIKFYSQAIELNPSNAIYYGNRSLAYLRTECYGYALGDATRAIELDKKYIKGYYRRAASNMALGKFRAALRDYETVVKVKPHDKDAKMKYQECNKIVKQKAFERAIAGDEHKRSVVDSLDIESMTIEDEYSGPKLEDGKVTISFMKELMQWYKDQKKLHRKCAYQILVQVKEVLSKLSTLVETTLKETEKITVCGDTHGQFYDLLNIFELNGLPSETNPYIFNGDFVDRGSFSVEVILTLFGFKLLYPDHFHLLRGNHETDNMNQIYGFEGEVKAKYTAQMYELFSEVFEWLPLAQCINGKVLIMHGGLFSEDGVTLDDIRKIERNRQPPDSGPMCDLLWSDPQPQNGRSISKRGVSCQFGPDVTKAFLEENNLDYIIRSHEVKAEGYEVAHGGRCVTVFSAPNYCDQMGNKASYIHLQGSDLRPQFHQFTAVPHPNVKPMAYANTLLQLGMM
DYRK1A inh: blocks rat Dyrk1A kinase activity; ADP-Glo luminescence, NFATc1 peptide; Q63470; hit rate 0.43% among 310,000; inhibition, % at 12.5 µM; in the data active = inhibition above about 50%;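 also: plate controls were vehicle with enzyme for no effect and no enzyme for full effect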
PP1 counter: blocks human PP1-alpha phosphatase, a PP5 counter-screen; purified PP1alpha, OMFP fluorescence; inhibition, % at 6.7 µM; hit rate 0.9% among 320,000; AID 2235;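 active = inhibition above the mean inhibition of all tested compounds plus 3 SD, computed separately for each screening campaign, cut at about 15% in these data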
STK33 kinase inh: blocks human STK33 kinase activity. purified STK33, MBP phosphorylation, ADP-Glo luminescence. inhibition, % at 10 µM. Q9BYT3. hit rate 0.073% among 320,000;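 active = inhibition at or above 25%, using the most active replicate where run in duplicate; inactive = inhibition below 25%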
HIF act: HIF pathway transcriptional activation | hit rate 0.32% among 300,000 | activation, % at 7.5 µM (by protocol) | U2OS HRE-luciferase reporter, luminescence; normalized: DMSO 0%, desferrioxamine 100%;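 active = mean activation of at least 10% of the iron chelator positive control signal, with at least half of replicates also reaching 10%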
* marks the source's active call; other numbers are inactive results; . = not tested or not shown.

SMILES	PP5 primary	DYRK1A inh	PP1 counter	STK33 kinase inh	HIF act
Cc1ccc(NC(=O)Cn2nnc(C(=O)Nc3ccc(C)c(C)c3)c2N)cc1	1	0	16*	-1	0
CC1(C)Cc2c(sc(NC(=O)COc3cccc4ccccc34)c2C#N)C(C)(C)N1	-2	15	15*	-1	-1
CC(C)C(NC(=O)OCc1ccccc1)C(=O)NCc1ccc(C(=O)O)cc1 (stereo not drawn)	-8	-10	-7	-1	0
CCCCC(=O)NC(c1ccc(Cl)cc1Cl)c1ccc2cccnc2c1O (stereo not drawn)	.	2	.	-1	28*
Cc1cccc(NC(=O)CNC(=O)CCc2nc3sc4c(c3c(=O)[nH]2)CCCC4)c1C	-1	30	-1	0	1
CC(C)NC(=S)NN=C1c2ccccc2-c2ccccc21	-1	11	-4	-5	26*
CC(C)[C@H]1COCCS(=O)(=O)N1Cc1ccccc1-c1ccc(F)cc1	.	3	.	.	.
Cc1cccc(N2CCN(S(=O)(=O)c3c(C)noc3/C=C/N(C)C)CC2)c1C	2	.	2	-1	1
COc1ccc(C)cc1NC(=O)CN(Cc1nnc(-c2ccc(Cl)cc2)o1)C1CCCC1	3	1	16*	-3	0
O=C(CCc1ccccc1)N/N=C/c1cccc(O)c1	-1	17	2	-1	1
COc1cc(C)c2c(c1C=O)Oc1c(c(C)c(O)c3c1C(O)OC3=O)OC2=O (stereo not drawn)	7	7	15	44*	0
CCOc1ccccc1N(CC(=O)N/N=C/c1cc(Br)ccc1OC)S(C)(=O)=O	3	3	5	0	26*
Cc1nc(C)c(C(=O)N/N=C/c2cc(Br)ccc2O)s1	3	1	0	0	29*
COc1ccc(C(NC(=O)C(C)C)c2ccc3cccnc3c2O)cc1 (stereo not drawn)	2	3	9	-1	121*
O=C(/C=C/c1ccc(NC(=O)c2ccccc2-c2ccccc2C(=O)O)cc1)c1ccccc1	0	9	17*	-3	-21
COC(=O)c1sc2ccccc2c1NC(=O)c1ccc(S(=O)(=O)N2CCCC(C)C2)cc1 (stereo not drawn)	1	-1	-1	-1	0
Cc1ccccc1-c1nnc(NC(=O)c2ccc(N3C(=O)CCC3=O)cc2)s1	4	3	-2	0	0
Oc1ccc(CN2CCN(Cc3ccccc3)CC2)c2cccnc12	2	-2	7	-3	11*
CC(c1ccccc1)N1C(=O)/C(=C/c2ccncc2)SC1=S (stereo not drawn)	4	5	17*	0	0
Cc1ccc(NC(=O)COC(=O)c2cc(Cl)ccc2Cl)c(Br)c1	2	1	-6	26*	0
COc1cccc(CNC(=O)COC(=O)CCS(=O)(=O)c2ccc(C)cc2)c1	.	-8	.	.	.
COc1cc(C(=O)N/N=C(\c2ccccc2)c2ccccn2)cc(OC)c1OC	-1	3	-7	-2	64*
CCN(CC)CCNC(=O)C1(O)c2cc(Br)ccc2NC(=O)N1c1c(F)cccc1F (stereo not drawn)	2	1	-4	0	-1
COc1cccc(-n2c(SCC(=O)N3CCOCC3)nnc2-c2c[nH]c3ccccc23)c1	1	8	2	-1	0
Cc1ccc(O)c(NC(=O)c2ccc3c(c2)C(=O)N(Cc2ccco2)C3=O)c1	-2	-4	0	-1	32*
SMILES	PP5 primary	DYRK1A inh	PP1 counter	STK33 kinase inh	HIF act
COc1ccc(S(=O)(=O)N2CCCC(C(=O)NCc3ccco3)C2)cc1OC (stereo not drawn)	2	0	3	0	0
COc1cc(CCC(=O)Nc2nnc(-c3cccnc3)s2)cc(OC)c1OC	2	2	-4	-4	-1
O=S(=O)(c1ccc(Br)s1)N1CCN(CCOc2ccccc2)CC1	2	6	-1	-2	.
COc1ccc(-n2ncc3c(N4CCN(c5cc(C)ccc5C)CC4)ncnc32)cc1	3	-2	17*	5	0
CCOC(=O)c1[nH]cnc1N=Nc1c(O)ccc2ccccc12	1	4	1	-2	38*
COc1ccc(CC(=O)N2CCN(C(=O)Cc3ccc(OC)cc3)CC2)cc1	-2	-4	-3	-1	365*
O=c1cnnc(N/N=C/c2ccccn2)[nH]1	-1	7	4	2	75*
Cc1cc(N/N=C/c2ccccc2Cl)nc(NCc2ccccc2)n1	6	-7	17*	-1	1
Cc1ccc2c(c1)cc(C(=O)NCc1ccccc1)n2C	2	-2	-5	-2	23*
O=C(Cc1ccc([N+](=O)[O-])cc1)N1N=C(C2CC2)CC1(O)C(F)(F)F (stereo not drawn)	-1	-4	-1	-3	0
O=S(=O)(Nc1nccs1)c1ccc(Nc2nnc(-c3ccccc3)c3ccccc23)cc1	5	0	17*	0	0
COc1ccc(Cl)cc1S(=O)(=O)N1CCC(C(=O)NCc2ccccn2)CC1	2	8	-7	-1	0
